Tb PGK inh: T. brucei PGK inhibition; PGK/GAPDH coupled, Kinase-Glo luminescence, 60 min; Potency, µM (doses to about 57.5 µM), actives largely listed as inhibitors; hit rate 0.043% among 380,000; P07378; also: nearly all actives have a fitted effect of over 60% in size
Target sequence (P07378 whole entry, looked up): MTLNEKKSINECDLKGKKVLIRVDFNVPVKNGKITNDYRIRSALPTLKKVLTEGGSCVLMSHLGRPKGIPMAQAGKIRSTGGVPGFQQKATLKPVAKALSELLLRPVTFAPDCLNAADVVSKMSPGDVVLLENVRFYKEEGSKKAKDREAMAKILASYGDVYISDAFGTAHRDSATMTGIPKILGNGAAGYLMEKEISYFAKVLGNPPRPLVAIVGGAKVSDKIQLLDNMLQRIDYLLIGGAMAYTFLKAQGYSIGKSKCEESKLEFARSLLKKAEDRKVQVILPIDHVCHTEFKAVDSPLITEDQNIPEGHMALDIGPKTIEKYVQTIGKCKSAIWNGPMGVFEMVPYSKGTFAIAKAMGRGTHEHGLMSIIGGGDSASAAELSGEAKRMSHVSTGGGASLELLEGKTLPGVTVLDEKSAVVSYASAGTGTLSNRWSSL
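Luminescent ATP detection (Kinase-Glo Plus) follows a 60-minute room-temperature incubation, with wells lacking PGK as controls. Buffer: 100 mM TEA (pH 7.6), 5 mM MgCl2, 0.01% Tween-20. Coupling enzyme GAPDH (100 nM final) supplies unstable 1,3-BPG in-well.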
Pol iota inh: DNA polymerase iota (human) inhibition; Q9UNA4; Pol iota fluorescent replication assay, 10 min; Potency, µM (titrated, usually from 115 µM), most hits filed as inhibitors; hit rate 1% among 390,000; AID 588590
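Fluorescent replication assay read twice, at 0 min and 10 min after adding 50 nM (final) substrate. Enzyme (10 nM) and compounds were first incubated 15 min at room temperature; enzyme-free buffer wells were negative controls.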
POLH inh: DNA polymerase eta (human) inhibition. Q9Y253. recombinant Pol eta, fluorescent DNA replication assay. Potency, µM (top dose mostly 114 µM), usual class: inhibitors. hit rate 1.2% among 390,000. AID 588591
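Pol eta at 10 nM preincubated with compounds 15 min at room temperature; reaction started with fluorescent substrate (50 nM final) and read kinetically at 0 and 10 min.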
Pol beta inh: blocks human DNA polymerase beta activity; P06746; Pol beta primer extension/strand displacement, fluorescence kinetic; Potency, µM (doses to about 114 µM), most hits filed as inhibitors; hit rate 1.3% among 340,000
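Kinetic readout of DNA synthesis with strand displacement by Pol beta. Compound and 10 nM enzyme sit 15 min at room temperature; 50 nM substrate starts the reaction, read immediately and at 10 min.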
FEN1 inh-1: human FEN1 inhibition; Recombinant FEN1 flap cleavage, fluorescence, 15 min; Potency, µM (titrated, usually from 114 µM), actives largely listed as inhibitors; hit rate 0.35% among 390,000; AID 588795; P39748; also: nearly all actives have a fitted effect of over 65% in size
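FEN1 at 10 nM preincubated with compounds 15 min at room temperature, then flap DNA substrate added at 50 nM final. Signal read at 0 and 15 min; concentration-response fitted with four-parameter Hill equation.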
POLK inh: blocks human DNA polymerase kappa activity. hit rate 0.53% among 400,000. AID 588579. Potency, µM (titrated, usually from 107 µM), most hits filed as inhibitors. Q9UBT6. purified Pol kappa, fluorescent DNA synthesis assay, 10 min
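10 nM Pol kappa was preincubated with compounds for 15 min at room temperature. Reaction started with 50 nM (final) substrate. Fluorescence read kinetically at 0 and 10 min.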
FEN1 inh-2: FEN1 inhibition, cherry-pick retest; shares compounds with FEN1 inh-1; FEN1 flap cleavage, TAMRA/BHQ2 fluorogenic DNA substrate; Potency, µM, usual class: inhibitors; hit rate 79% among 880; AID 720498; also: nearly all actives have a fitted effect of over 60% in size
Large screens that a line does not name were inactive (follow-up assays come after a bar, where shown). Hits are enriched below; roughly 2.4% of the tested compounds scored in any of these assays. Calls follow the shape of the dose curve; as a rule, active = well fitted curve in the direction sought with a large enough effect; inconclusive = small, poorly fitted or top-dose-only effect, or another doubt; inactive = no such curve, though single readings can be large; an effect the other way counts as inactive or inconclusive.

CC1CCN(S(=O)(=O)c2ccc3[nH]ccc3c2)CC1	none
O=C(CSc1nc(=O)[nH]c2c1CCC2)NCc1ccc(Cl)cc1	none
CC(C)(C)n1ncc2c(=O)n(Cc3ccc(OC(F)(F)F)cc3)cnc21	none (no result: Tb PGK inh, POLH inh, Pol beta inh)
CN(C)c1ccc(C=C2SC(=S)NC2=O)cc1	Pol iota inh inconclusive, POLH inh inconclusive (no result: Pol beta inh) | FEN1 inh-2 inconclusive
O=C(COC(=O)c1ccc([N+](=O)[O-])o1)Nc1ccc2c(c1)OCO2	POLH inh inconclusive, FEN1 inh-1 inconclusive (no result: Pol beta inh) | FEN1 inh-2 19
Cc1ccc2oc(=O)c3cc(C(=O)NCCCN4CCCCCC4)sc3c2c1	Pol iota inh 79.4µM, FEN1 inh-1 inconclusive | FEN1 inh-2 inconclusive
COc1ccc(CCn2c3c(c(=O)[nH]c2=S)CN(CC(C)C)CN3)cc1OC	Pol iota inh inconclusive (no result: Tb PGK inh, POLH inh, Pol beta inh)
CCc1ccc(NC(=O)c2cc3nc(-c4ccc(C)cc4)cc(C(F)(F)F)n3n2)cc1	none
Cc1ccc(C(=O)c2coc3c2C(=O)C(=O)c2ccccc2-3)cc1	none (no result: Tb PGK inh)
Cc1ccc2c(c1)c(/C=C/c1cc[n+](C)cc1)c(C)n2C	Pol iota inh inconclusive, Pol beta inh inconclusive, FEN1 inh-1 inconclusive | FEN1 inh-2 33.8
CC1CCN(CCCNC(=O)c2cc3c(Cl)nc4ccccc4c3s2)CC1	FEN1 inh-1 inconclusive (no result: Tb PGK inh) | FEN1 inh-2 inconclusive
COc1ccccc1CNC(=O)c1cc(Sc2cccc(Cl)c2)nc2ccccc12	none
Nc1c(Cl)cc(C=O)cc1Cl	none (no result: Tb PGK inh, POLH inh, Pol beta inh)
Cc1ccc(S(=O)(=O)N2CCCCC2)cc1NC(=O)Cn1cnnn1	none
CC1CCN2c3ccccc3CC3(C(=O)OC(C)(C)OC3=O)C2C1 (stereo unspecified)	Pol iota inh inconclusive (no result: Tb PGK inh, POLH inh, Pol beta inh)
O=C1Nc2ccccc2C1C(C[N+](=O)[O-])c1ccccn1 (stereo unspecified)	FEN1 inh-1 inconclusive (no result: Tb PGK inh) | FEN1 inh-2 9.53
CCN(CC)c1ccc(-c2nnc(SCC(=O)NCc3ccco3)n2C)cc1	none (no result: Tb PGK inh, POLH inh, Pol beta inh)
CCCN1CCN(CCCNC(=O)c2cc3c(Cl)nc4ccccc4c3s2)CC1	FEN1 inh-1 44.7µM | FEN1 inh-2 inconclusive
O=c1c(S(=O)(=O)c2ccc(Cl)cc2)cn(Cc2ccccc2)c2ccc(F)cc12	none
O=C(Cc1cccs1)N=Nc1c(O)[nH]c2ccccc12	none
COc1ccc(C(=O)c2cn(CC(=O)Nc3cc(OC)cc(OC)c3)c3ccc(OC)cc3c2=O)cc1	Pol iota inh inconclusive, POLH inh 79.4µM, FEN1 inh-1 inconclusive | FEN1 inh-2 inconclusive
CCOc1cc(N2CCOCC2)c(OCC)cc1NC(=O)COC(=O)c1ccc([N+](=O)[O-])o1	POLH inh inconclusive, FEN1 inh-1 28.2µM (no result: Pol beta inh) | FEN1 inh-2 8.49
CCN(CC)Cc1cc(Nc2c3ccccc3nc3c4ccccc4n(C)c23)cc(CN(CC)CC)c1O	Pol iota inh inconclusive, POLH inh inconclusive, FEN1 inh-1 28.2µM, POLK inh inconclusive (no result: Pol beta inh) | FEN1 inh-2 19
COc1ccc(C(=O)O/N=C2\C(=O)N(C)c3ccccc32)cc1	none (no result: Pol beta inh)
COc1cc2cc(-c3ccc(O)cc3O)nc(C)c2cc1OC	Pol iota inh inconclusive, POLH inh inconclusive, Pol beta inh inconclusive, FEN1 inh-1 inconclusive | FEN1 inh-2 inconclusive
O=C(NCCCN1CCCC1)c1cc2c(Cl)nc3ccccc3c2s1	FEN1 inh-1 39.8µM | FEN1 inh-2 37.9
CCOc1ccccc1CNC(=O)CCn1cccn1	none
O=C(C[n+]1c(Cl)cc(Cl)c2ccccc21)c1ccccc1	none (no result: Tb PGK inh, POLH inh, Pol beta inh)
Cc1cccc(C)c1NC(=O)COC(=O)c1ccc([N+](=O)[O-])o1	Pol iota inh inconclusive, POLH inh inconclusive, FEN1 inh-1 inconclusive | FEN1 inh-2 13.5
Cc1ccc(S(=O)(=O)NC(=O)c2ccc(F)cc2)c(C)c1	none
O=C(C[n+]1ccncc1)c1cccc2ccccc12	none (no result: Tb PGK inh, POLH inh, Pol beta inh)
O=C(OCCc1ccccc1)c1cc(O)c(O)c(O)c1	Pol iota inh inconclusive, FEN1 inh-1 39.8µM, POLK inh 44.7µM (no result: Pol beta inh) | FEN1 inh-2 37.9
O=C(COc1cccc2ccccc12)N/N=C/c1ccccc1OCc1ccc(C(=O)O)cc1	POLH inh 79.4µM, Pol beta inh 89.1µM, FEN1 inh-1 inconclusive | FEN1 inh-2 84.9
CCOc1cc2[nH]c(=O)n(CCCC(=O)N3CCN(c4ccc(OC)cc4)CC3)c(=O)c2cc1OCC	none
O=C(COC(=O)c1ccc([N+](=O)[O-])o1)NCc1ccccc1	Pol iota inh inconclusive, POLH inh 50.1µM, FEN1 inh-1 inconclusive (no result: Pol beta inh) | FEN1 inh-2 13.5
CCCCC1=CC2=C(c3ccco3)C(=O)C(C)(OC(=O)c3ccc(OC)cc3)C(=O)C2=CN1CCCCO (stereo unspecified)	Pol iota inh inconclusive
COc1ccc(Br)cc1CNC(=O)C1CCN(c2nnc(-n3cccc3CNc3ccc(C)cc3)s2)CC1	none (no result: Tb PGK inh, POLH inh)
CC(C)(C)c1ccc(S(=O)(=O)/C=C\C#N)cc1	none (no result: Tb PGK inh, Pol iota inh, POLH inh, Pol beta inh, FEN1 inh-1)
COc1ccccc1CNC(=O)COC(=O)c1ccc([N+](=O)[O-])o1	Pol iota inh inconclusive, POLH inh inconclusive, FEN1 inh-1 inconclusive (no result: Pol beta inh) | FEN1 inh-2 30.1
CCN(CC)Cc1cc2[nH]c3c4ccc(Cl)cc4ncc3c2cc1OC	Pol iota inh inconclusive, Pol beta inh 50.1µM, FEN1 inh-1 14.1µM, POLK inh inconclusive | FEN1 inh-2 inconclusive
Cc1c(Cc2ccccc2)c(=O)oc2cc(OCC(=O)NC(Cc3ccc(Cl)cc3)C(=O)O)ccc12 (stereo unspecified)	none
CCN(CC)C(=O)c1sc2c(c1C)c(=O)n(-c1ccc(Cl)c(Cl)c1)c(=O)n2Cc1cc(=O)n2ccccc2n1	none
c1ccc(-c2ccc(N3CCCC4(CCNCC4)C3)cc2)cc1	none (no result: Tb PGK inh, Pol iota inh, POLH inh, Pol beta inh, FEN1 inh-1)
CN(C)c1ccc(/C=C/c2ccnc3ccccc23)cc1O	none (no result: Tb PGK inh, POLH inh, Pol beta inh)
CCOc1ccc(NC(=O)CN2CCSc3ccc(S(=O)(=O)N4CCCC4)cc32)cc1	none
CCN(CC)CCN1C(=O)c2cccc3cc(N)cc(c23)C1=O	Pol iota inh inconclusive, Pol beta inh inconclusive, FEN1 inh-1 50.1µM, POLK inh inconclusive | FEN1 inh-2 inconclusive
NC(=O)C1C(=O)c2ccccc2C1(C[N+](=O)[O-])c1ccccc1 (stereo unspecified)	FEN1 inh-1 44.7µM (no result: Pol beta inh) | FEN1 inh-2 42.6
Cn1c(=O)c2c(nc(NCc3ccccc3)n2Cc2ccc(Cl)c(Cl)c2)n(C)c1=O	none
COc1ccc(OCC(=O)OCc2cc(=O)n3nc(C4CC4)sc3n2)cc1	none

From PubChem
